PubChem BioAssay (NCATS)
Inconclusive results are not listed. Active and inactive are the calls of the source. Unless noted, calls come from the whole dose curve; as a rule, active = well fitted curve in the direction sought with a large enough effect; inconclusive = small, poorly fitted or top-dose-only effect, or another doubt; inactive = no such curve, though single readings can be large; an effect the other way counts as inactive or inconclusive.

What was measured:
[1] = molecular target: Lysosomal acid glucosylceramidase (Homo sapiens) (UniProt P04062); assay: Glucocerebrosidase-p2 (AID 348; in the data active = potency below about 10 µM; note: potency is the fitted concentration of half-maximal effect); conditions: purified GBA, blue fluorogenic substrate, 40 min
How it was run: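 Normal human glucocerebrosidase (0.2 nM) with blue fluorogenic substrate (80 uM final) in citrate/phosphate pH 5.9 with 10mM sodium taurocholate, 0.01% tween-20; 40 min RT, NaOH/glycine stop; fluorescence Ex 365/Em 440; AC50 from a titration from 0.6 nM upwards.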

[2] = molecular target: Glucocorticoid receptor (Homo sapiens) (UniProt P04150); assay: GR-GFP Redistribution (AID 450;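 active = compounds whose dose series gives a full or clear partial fitted curve of increased nuclear translocation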; note: potency is the fitted concentration of half-maximal effect); conditions: U2OS GR-GFP nuclear translocation, laser cytometry, 2 h
[3] = molecular target: Glucocorticoid receptor (Homo sapiens) (UniProt P04150); assay: GR-EFC Redistribution (AID 451; calls by dose curve; note: potency is the fitted concentration of half-maximal effect); conditions: CHO-K1 GR-EFC translocation, beta-gal luminescence, 2 h
How it was run: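 Translocation of GR-ED fusion to nuclear EA restores b-gal, read by luminescence after 1 h room-temperature detection. Engineered CHO-K1 biosensor cells, 1,000/well, exposed 2 h at 37 C to titrations up to 46 uM final.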

[4] = molecular target: Mitogen-activated protein kinase 10 (Mus musculus) (UniProt Q61831); assay: JNK3 AlphaScreen Assay (AID 530; active = well fitted curve in either direction with a large enough effect, not every such curve was filed as active;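 note: kinase came from lysate of stimulated human HepG2 cells; signal reports phosphorylation of biotinylated GST-cJun 1-79 at Ser73 with 10 µM ATP; % is set by controls: 0 for no effect and ±100 for the full control effect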)
How it was run: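 qHTS titrations with 15 min compound pre-incubation before adding ATP (10 uM final). Read-out: AlphaScreen of Ser73-phosphorylated biotin-GST-cJun using HepG2 lysate JNK3 activated by IL-1β and TNFα.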

[5] = qHTS Assay for Lipid Storage Modulators (AID 1519; calls by dose curve); conditions: Drosophila S3 cells, BODIPY lipid droplet/cell ratio, laser cytometry, cells loaded with oleic acid; for activity change, negative = inhibition: at 57.5 µM (top of the series)
How it was run: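 Cells seeded at 5,000 per well were treated with compounds over a concentration series and loaded with oleic acid (400 uM, as added). Lipid droplet fluorescence (488 nm excitation, 500-530 nm channel) was read by laser-scanning cytometry and normalized to 20 uM Triacsin C.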

[6] = Counterscreen qHTS for small molecule stabilizers of the endoplasmic reticulum resident proteome: GLuc-NoTag assay (AID 1508627);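 note: 0% = thapsigargin alone and -100% = DMSO vehicle control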
How it was run: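 Counterscreen line: SH-SY5Y-GLuc-NoTag cells, treated with compound 19 hr before a 4 hr, 100 nM thapsigargin calcium depletion. Secreted Gaussia luciferase in the medium was measured by luminescence after coelenterazine was added (0.07x final), with cells unlysed.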

[7] = Confirmatory qHTS for small molecule stabilizers of the endoplasmic reticulum resident proteome: Secreted ER Calcium Modulated Protein (SERCaMP) assay (AID 1508628); note: nearly all actives have a fitted effect of over 40% in size; note: potency is the fitted concentration of half-maximal effect
How it was run: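 Reporter secretion upon ER calcium depletion (100 nM thapsigargin, 4 h, 37C) is measured as medium luminescence with coelenterazine, after 16 h compound pretreatment of SH-SY5Y-GLuc-SERCaMP cells; primary at three concentrations up to 38.3 uM, follow-up at 11 (up to 76.6 uM).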

[8] = AP1 Signaling Pathway (AID 357; active = well fitted curve in either direction with a large enough effect, not every such curve was filed as active; note: % is set by controls: 0 for no effect and ±100 for the full control effect); conditions: ME-180 AP-1-bla reporter, EGF-induced, beta-lactamase ratio, 5 h; at 7.69 µM (top of the series) unless noted
How it was run: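 Modulation of EGF-driven AP-1 transcription was assessed with a beta-lactamase reporter in ME-180 cells. Compound and EC50 EGF were co-incubated 5 hours at 37 °C before 2.5-hour CCF4 loading at room temperature and dual-emission reading.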

[9] = molecular target: Cytochrome P450 1A2 (Homo sapiens) (UniProt P05177); assay: p450-cyp1a2 (AID 410; calls by dose curve; note: potency is the fitted concentration of half-maximal effect)
How it was run: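 Luminescent demethylation readout: Luciferin-ME (100uM, equal to Km) turned over by 20nM CYP1A2 for 60 min at room temperature after NADPH regeneration addition, following 10 min compound preincubation. Normalization used 57 uM furafylline as full inhibition.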

[10] = NFAT Signaling Pathway (AID 444; active = well fitted curve in either direction with a large enough effect, not every such curve was filed as active;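 note: carbachol stimulus at about its EC50 of 1 µM final; % is set by controls: 0 for no effect and ±100 for the full control effect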); conditions: Jurkat NFAT-bla M1, carbachol, beta-lactamase ratio, 5 h; at 7.69 µM (top of the series) unless noted
How it was run: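 Read-out: CCF4 FRET ratio (460 nm/530 nm) after 1 h RT dye loading, used for %activity and AC50 from titration series. Cells: Jurkat NFAT-β-lactamase/M1 line, treated with compound plus 1 uM carbachol for 5 h, 37 °C.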

[11] = Stat Signaling Pathway (AID 446; active = well fitted curve in either direction with a large enough effect, not every such curve was filed as active;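 note: ME-180 cervical cancer cells given 40 pM IL-6 alongside compound; SIE-controlled beta-lactamase reporter measured as 460/530 nm FRET emission ratio; % is set by controls: 0 for no effect and ±100 for the full control effect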); conditions: ME-180 (cervical carcinoma) SIE beta-lactamase reporter, IL-6 stimulated, 5 h; at 7.69 µM (top of the series) unless noted
How it was run: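 Compound effects on IL-6-induced STAT reporter activity were measured in ME-180 cells. After overnight culture, cells were co-treated with 40 pM IL-6 for 5 hrs before beta-lactamase substrate loading at room temperature.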

[12] = molecular target: Cytochrome P450 3A4 (Homo sapiens) (UniProt P08684); assay: qHTS Assay for Inhibitors and Substrates of Cytochrome P450 3A4 (AID 884); note: potency is the fitted concentration of half-maximal effect; nearly all actives have a fitted effect of over 50% in size
How it was run: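 Luminescent readout of luciferin produced by CYP3A4 (20 nM) dealkylation of Luciferin-PPXE, 25 uM (its KM). NADPH-driven reaction ran 60 min at RT after 10 min compound preincubation; data scaled to 57 uM ketoconazole as 100% inhibition.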

[13] = molecular target: Cytochrome P450 3A4 (Homo sapiens) (UniProt P08684); assay: qHTS Assay for Activators of Cytochrome P450 3A4 (AID 885); note: nearly all actives have a fitted effect of over 65% in size
How it was run: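 CYP3A4 activity: Luciferin-PPXE O-dealkylation, 25uM substrate, 200mM KPO4, RT throughout. Read-out is luciferase luminescence; higher values reflect activation.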

[14] = molecular target: Dual specificity protein kinase CLK4 (Homo sapiens) (UniProt Q9HAZ1); assay: qHTS Assay for Inhibitors of CDC-like Kinase 4 (ADP-FP Assay) (AID 1795);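 note: recombinant human CLK4 phosphorylating RS repeat peptide at 1 µM ATP; % is set by controls: 0 for no effect and ±100 for the full control effect; nearly all actives have a fitted effect of over 60% in size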
How it was run: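 FP readout: Orange Transcreener ADP2 tracer (4 nM) plus ADP antibody, read after 30 min at room temperature. Kinase step: 6.25 nM Clk4, 100 uM RS peptide, 1 uM ATP, pH 7.5, 1 h.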

[15] = molecular target: Ubiquitin carboxyl-terminal hydrolase 1 (Homo sapiens) (UniProt O94782); assay: Inhibitors of USP1/UAF1: Pilot qHTS (AID 504865);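 note: rhodamine fluorescence freed from ubiquitin-rhodamine substrate followed over time; top concentration of the series differs between compounds; % is set by controls: 0 for no effect and ±100 for the full control effect; nearly all actives have a fitted effect of over 35% in size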
How it was run: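 1nM USP1/UAF1 + cpd, 15 min RT; start w/ Ub-Rho 150nM final; kinetic FL 480/540 nm, 6 reads q60 s. Buffer 50mM HEPES pH 7.8, 0.5mM EDTA, 1mM TCEP, 0.01% Tween-20, 0.1 mg/ml BSA.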

[16] = Confirmation and Secondary Assay for Modulators of Hemoglobin Beta Chain Splicing at IVS2 654 locus (AID 910);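 note: HeLa cells stably carrying EGFP split by mutant beta-globin IVS2-654 intron; per-well total GFP intensity by laser scanning cytometry after 2-day treatment; % of control where 0% means no effect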
How it was run: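 Readout: per-well total peak green fluorescence (488 nm ex, 500–520 nm em) from objects 5–250 µm, reflecting correct splicing of an EGFP-654 reporter. Compounds were applied for 2 days at 37 °C to overnight-plated HeLa EGFP-654 cells; controls were DMSO and 500 nM IVS2-654 PNA.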

[17] = molecular target: 3',5'-cyclic-AMP phosphodiesterase 4B (Homo sapiens) (UniProt Q07343); assay: qHTS Assay for Inhibitors of PDE-IV (AID 607; active = well fitted activation curve with a large enough effect in the main read-out, with a control signal flat, not every such curve was filed as active; note: % of control where 0% means no effect)
How it was run: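 ACTOne HEK293 cells carry a modified cAMP-gated CNG channel and express endogenous PDE4; plated 1000 cells/well, compounds up to 22.9 uM final. Membrane-potential dye fluorescence (ex 535/em 590) was read; parental cells received 10 uM forskolin + 100 uM RO 20-1724.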

[18] = molecular target: Dual specificity protein kinase CLK4 (Homo sapiens) (UniProt Q9HAZ1); assay: qHTS Assay for Inhibitors of CDC-like Kinase 4 (Kinase-Glo Assay) (AID 1770); note: % is set by controls: 0 for no effect and ±100 for the full control effect; nearly all actives have a fitted effect of over 65% in size
How it was run: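 Readout: Kinase-Glo luminescence from ATP left after a 4.5 h room-temperature reaction of 25 nM Clk4 with 100 uM RS peptide and 1 uM ATP (final). Buffer: 25 mM Tris pH 7.5, 10 mM MgCl2.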

[19] = molecular target: Dual specificity protein kinase CLK4 (Homo sapiens) (UniProt Q9HAZ1); assay: qHTS Assay for Inhibitors of CDC-like Kinase 4 (ADP-Glo Assay) (AID 1771); note: % is set by controls: 0 for no effect and ±100 for the full control effect; nearly all actives have a fitted effect of over 70% in size
How it was run: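 ADP production was read by ADP-Glo luminescence after residual ATP depletion, following 1 h room-temperature reaction of 25 nM Clk4, 1 uM ATP and 100 uM RS peptide with MgCl2, EGTA, DTT and Triton X-100.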

[20] = measured here: cell count channel max response
[21] = measured here: lipid channel max response

Chain of Cytochrome P450 1A2 (Homo sapiens) (P05177 whole entry, looked up): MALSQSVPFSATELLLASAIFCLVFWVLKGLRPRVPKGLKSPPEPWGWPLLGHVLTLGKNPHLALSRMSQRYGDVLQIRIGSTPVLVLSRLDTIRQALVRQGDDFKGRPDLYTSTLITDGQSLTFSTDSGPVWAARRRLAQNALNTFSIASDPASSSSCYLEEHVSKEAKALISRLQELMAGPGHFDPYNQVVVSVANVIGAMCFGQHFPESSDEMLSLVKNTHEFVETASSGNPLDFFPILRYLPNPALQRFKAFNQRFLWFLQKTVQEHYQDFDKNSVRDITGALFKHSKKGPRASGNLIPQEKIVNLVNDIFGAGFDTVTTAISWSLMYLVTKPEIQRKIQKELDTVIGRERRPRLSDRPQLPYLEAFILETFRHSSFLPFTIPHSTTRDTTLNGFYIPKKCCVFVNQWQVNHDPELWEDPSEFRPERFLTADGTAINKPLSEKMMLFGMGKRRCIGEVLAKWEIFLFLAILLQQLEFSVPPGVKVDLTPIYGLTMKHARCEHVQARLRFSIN
Chain of Dual specificity protein kinase CLK4 (Homo sapiens) (Q9HAZ1 whole entry, looked up): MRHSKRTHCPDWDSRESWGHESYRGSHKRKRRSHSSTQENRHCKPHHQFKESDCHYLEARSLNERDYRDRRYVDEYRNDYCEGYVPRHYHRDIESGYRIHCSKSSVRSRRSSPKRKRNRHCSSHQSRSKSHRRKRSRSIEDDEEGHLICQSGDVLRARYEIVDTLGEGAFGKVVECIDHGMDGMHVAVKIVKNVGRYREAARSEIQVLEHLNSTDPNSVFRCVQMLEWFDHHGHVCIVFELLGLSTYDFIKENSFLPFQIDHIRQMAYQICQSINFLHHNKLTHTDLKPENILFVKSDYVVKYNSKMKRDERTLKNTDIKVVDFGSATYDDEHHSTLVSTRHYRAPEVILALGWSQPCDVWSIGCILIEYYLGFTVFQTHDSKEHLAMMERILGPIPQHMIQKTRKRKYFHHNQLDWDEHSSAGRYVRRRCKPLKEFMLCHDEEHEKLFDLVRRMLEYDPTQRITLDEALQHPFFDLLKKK
Chain of Cytochrome P450 3A4 (Homo sapiens) (P08684 whole entry, looked up): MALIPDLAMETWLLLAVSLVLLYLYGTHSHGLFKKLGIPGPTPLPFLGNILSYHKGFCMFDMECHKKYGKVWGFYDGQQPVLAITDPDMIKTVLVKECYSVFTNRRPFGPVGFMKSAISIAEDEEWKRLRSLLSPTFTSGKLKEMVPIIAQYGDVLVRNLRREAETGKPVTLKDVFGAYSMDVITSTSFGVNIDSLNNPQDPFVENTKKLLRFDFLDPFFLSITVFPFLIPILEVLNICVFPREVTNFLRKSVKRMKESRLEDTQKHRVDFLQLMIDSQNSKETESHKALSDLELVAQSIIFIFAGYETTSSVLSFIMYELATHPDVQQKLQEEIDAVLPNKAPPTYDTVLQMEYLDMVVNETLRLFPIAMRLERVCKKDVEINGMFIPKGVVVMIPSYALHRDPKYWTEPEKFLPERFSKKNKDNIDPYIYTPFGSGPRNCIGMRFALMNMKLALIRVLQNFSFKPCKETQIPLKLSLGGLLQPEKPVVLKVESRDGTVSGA
Chain of Lysosomal acid glucosylceramidase (Homo sapiens) (P04062 whole entry, looked up): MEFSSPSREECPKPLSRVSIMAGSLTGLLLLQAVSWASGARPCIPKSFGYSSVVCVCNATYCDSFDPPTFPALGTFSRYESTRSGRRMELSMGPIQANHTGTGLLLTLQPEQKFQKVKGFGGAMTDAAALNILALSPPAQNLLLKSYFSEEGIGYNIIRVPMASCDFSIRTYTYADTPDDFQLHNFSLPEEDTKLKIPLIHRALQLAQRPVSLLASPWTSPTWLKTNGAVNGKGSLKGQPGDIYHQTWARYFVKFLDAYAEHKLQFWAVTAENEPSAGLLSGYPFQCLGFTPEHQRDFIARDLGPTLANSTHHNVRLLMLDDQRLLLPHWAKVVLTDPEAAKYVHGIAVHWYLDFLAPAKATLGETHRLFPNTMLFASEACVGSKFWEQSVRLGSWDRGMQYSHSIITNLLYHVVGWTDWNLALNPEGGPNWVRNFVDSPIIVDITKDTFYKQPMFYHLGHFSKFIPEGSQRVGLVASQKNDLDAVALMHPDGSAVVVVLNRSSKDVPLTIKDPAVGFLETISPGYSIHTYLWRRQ
Chain of Glucocorticoid receptor (Homo sapiens) (P04150 whole entry, looked up, the tested form may be a part): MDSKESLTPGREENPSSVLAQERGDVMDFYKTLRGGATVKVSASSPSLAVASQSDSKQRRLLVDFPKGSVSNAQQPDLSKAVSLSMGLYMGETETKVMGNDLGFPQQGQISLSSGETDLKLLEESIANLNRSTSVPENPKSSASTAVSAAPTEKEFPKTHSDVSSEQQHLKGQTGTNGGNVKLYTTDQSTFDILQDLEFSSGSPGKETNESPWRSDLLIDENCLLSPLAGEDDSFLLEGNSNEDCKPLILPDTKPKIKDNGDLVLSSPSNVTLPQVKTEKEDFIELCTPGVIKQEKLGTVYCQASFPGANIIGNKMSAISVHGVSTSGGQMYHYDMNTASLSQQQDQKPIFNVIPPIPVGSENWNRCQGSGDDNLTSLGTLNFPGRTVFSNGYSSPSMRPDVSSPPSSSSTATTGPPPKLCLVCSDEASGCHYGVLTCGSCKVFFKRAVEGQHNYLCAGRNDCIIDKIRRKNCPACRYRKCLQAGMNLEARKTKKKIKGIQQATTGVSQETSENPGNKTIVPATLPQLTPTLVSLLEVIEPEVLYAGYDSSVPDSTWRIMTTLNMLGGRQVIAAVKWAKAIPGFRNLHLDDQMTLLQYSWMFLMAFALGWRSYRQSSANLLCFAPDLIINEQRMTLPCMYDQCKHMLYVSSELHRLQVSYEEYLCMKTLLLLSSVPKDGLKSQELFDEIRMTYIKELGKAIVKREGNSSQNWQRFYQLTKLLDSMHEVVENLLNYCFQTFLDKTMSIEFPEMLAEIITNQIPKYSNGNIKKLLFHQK
Chain of 3',5'-cyclic-AMP phosphodiesterase 4B (Homo sapiens) (Q07343 whole entry, looked up): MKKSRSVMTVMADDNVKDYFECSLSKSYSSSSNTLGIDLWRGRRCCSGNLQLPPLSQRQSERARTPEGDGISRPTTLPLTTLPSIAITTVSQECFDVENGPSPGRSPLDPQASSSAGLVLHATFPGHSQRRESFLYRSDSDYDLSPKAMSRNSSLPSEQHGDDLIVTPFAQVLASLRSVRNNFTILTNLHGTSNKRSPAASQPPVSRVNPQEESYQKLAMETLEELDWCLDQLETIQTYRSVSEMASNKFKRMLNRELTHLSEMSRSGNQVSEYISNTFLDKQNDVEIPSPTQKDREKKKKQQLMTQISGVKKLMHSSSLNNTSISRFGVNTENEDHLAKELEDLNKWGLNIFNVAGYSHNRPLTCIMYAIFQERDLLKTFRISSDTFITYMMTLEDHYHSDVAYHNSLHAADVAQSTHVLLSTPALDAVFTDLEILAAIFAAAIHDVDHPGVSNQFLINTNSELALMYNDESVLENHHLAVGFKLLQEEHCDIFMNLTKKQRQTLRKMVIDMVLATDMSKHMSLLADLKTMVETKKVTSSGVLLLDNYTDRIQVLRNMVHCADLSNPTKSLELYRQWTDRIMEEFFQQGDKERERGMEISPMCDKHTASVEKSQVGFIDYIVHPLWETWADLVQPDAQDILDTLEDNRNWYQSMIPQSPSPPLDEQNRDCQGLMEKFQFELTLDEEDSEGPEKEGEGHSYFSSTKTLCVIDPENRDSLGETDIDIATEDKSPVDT
Chain of Ubiquitin carboxyl-terminal hydrolase 1 (Homo sapiens) (O94782 whole entry, looked up): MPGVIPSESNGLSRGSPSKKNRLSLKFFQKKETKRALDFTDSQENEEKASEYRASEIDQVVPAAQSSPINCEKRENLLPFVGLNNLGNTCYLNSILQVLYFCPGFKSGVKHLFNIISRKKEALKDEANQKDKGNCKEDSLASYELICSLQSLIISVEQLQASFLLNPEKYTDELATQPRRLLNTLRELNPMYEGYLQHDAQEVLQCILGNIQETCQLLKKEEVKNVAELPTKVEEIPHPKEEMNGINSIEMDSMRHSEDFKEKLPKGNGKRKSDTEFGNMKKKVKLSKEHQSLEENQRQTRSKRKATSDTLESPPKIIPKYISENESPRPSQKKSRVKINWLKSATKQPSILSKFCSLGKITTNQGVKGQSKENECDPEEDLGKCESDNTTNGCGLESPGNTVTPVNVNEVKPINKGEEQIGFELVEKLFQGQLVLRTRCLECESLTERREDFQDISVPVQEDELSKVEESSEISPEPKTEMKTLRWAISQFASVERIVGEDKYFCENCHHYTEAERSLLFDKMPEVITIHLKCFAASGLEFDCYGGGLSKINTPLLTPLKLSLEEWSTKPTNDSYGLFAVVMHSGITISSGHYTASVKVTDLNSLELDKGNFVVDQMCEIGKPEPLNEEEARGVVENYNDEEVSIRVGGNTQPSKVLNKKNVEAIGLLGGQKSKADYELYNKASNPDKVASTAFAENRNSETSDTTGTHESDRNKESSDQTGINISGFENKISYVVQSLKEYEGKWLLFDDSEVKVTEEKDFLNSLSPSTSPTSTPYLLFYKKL

CN1CCN(c2ncc3nc(-c4cc(F)cc(F)c4)c(=O)n(-c4ccccc4)c3n2)CC1
14.9%: max response [5, 21]
13.7%: max response [5, 20]
inactive: Potency [1] > 11.4 µM | Potency [2] > 9.22 µM | Potency [3] > 46 µM | outcome [4] | activity change, negative = inhibition [5] 2.22% | Potency [6] | Potency [7]

COc1ccc(CNc2ncnc3ccc(-c4ccccc4OC)cc23)c(OC)c1
inactive: Potency [1] > 11.4 µM | activity change, negative = inhibition [8] -4.21% | activity change, negative = inhibition [10] -17.9% | activity, negative = inhibition [11] -2.99% | Potency [2] > 46 µM | Potency [3] > 46 µM | outcome [4] | Potency [13] | Potency [14] | Potency [15] | Potency [6]
active: Potency [9] 3.16 µM | Potency [12] 2 µM | Potency [7] 22.4 µM

CN1CCN(c2nc(-c3cccc(C#N)c3)nc3ccccc23)CC1
7.86%: max response [5, 21]
3.27%: max response [5, 20]
active: Potency [9] 1.58 µM | Potency [7] 12.6 µM
inactive: Potency [1] > 11.4 µM | activity change, negative = inhibition [8] 9.54% | activity change, negative = inhibition [10] -2.42% | activity, negative = inhibition [11] 21.4% | Potency [2] > 46 µM | Potency [3] > 46 µM | outcome [4] | Potency [13] | outcome [16] | activity change, negative = inhibition [5] 8.44% | Potency [6]

Fc1ccc(Nc2ccnc(-c3ccccc3C(F)(F)F)n2)cc1
inactive: Potency [1] > 11.4 µM | activity change, negative = inhibition [8] -7.91% | activity change, negative = inhibition [10] -6.61% | activity, negative = inhibition [11] 3.25% | Potency [2] > 46 µM | Potency [3] > 46 µM | outcome [4] | Potency [17] | Potency [13] | Potency [18] | Potency [19] | Potency [14] | Potency [6]
active: Potency [9] 2 µM | Potency [7] 50.1 µM

O=C(c1ccccc1)N1CCN(Cc2cccc(Oc3ccccc3)c2)CC1
inactive: Potency [6]

CN1CCN(c2nc(-c3ccc(N(C)C)cc3)nc3ccccc23)CC1
inactive: Potency [1] > 11.4 µM | activity change, negative = inhibition [8] 5.88% | activity change, negative = inhibition [10] -2.47% | activity, negative = inhibition [11] 3.05% | Potency [2] > 46 µM | Potency [3] > 46 µM | outcome [4] | Potency [17] | Potency [13] | outcome [16] | Potency [6] | Potency [7]
active: Potency [9] 12.6 µM | Potency [12] 15.8 µM
